From PubChem BioAssay (EPA / NIEHS) come the findings set out here.

By AC50 is commonly meant the concentration giving half of the maximal activity seen.

The nature of test [1]: BSK_BT_PBMCCytotoxicity: PBMC Cytotoxicity Assessment in the BioMAP Diversity Plus: BT Assay (AID 2284225).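 Note: PBMC viability measured by Alamar Blue dye reduction fluorescence.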 Conditions: primary human B cells with PBMC. The procedure, abridged:
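75,000 cells/well; cpd 1 h → SEB + TSST-1 (20 ng/mL final each) → 90 h → Alamar Blue 6 h → fluor. 546/580 nm. DMSO = neg. control/baseline.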

Read-out in test [2]: Secreted IgG (sIgG), gene 3500
Briefly: BSK_BT_sIgG: BioMAP Diversity Plus: BT Assay for Secreted IgG (sIgG) Biomarker Activity (AID 2284226). Conditions: primary human B cells with PBMC. The method in brief: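 B cells co-cultured with PBMC were dosed with chemical and secreted IgG quantified by ELISA at 24 h. Activity was fitted in the positive direction relative to DMSO as negative control and baseline.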

A short description of test [3]: BSK_BT_Bcell_Proliferation: Viability Assessment in the BioMAP Diversity Plus: BT Assay for B cell Proliferation (AID 2284227). Conditions: primary human B cells with PBMC. The procedure, abridged:
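Read-out is absorbance at 560 nm from sulforhodamine B staining of total protein, reflecting relative cell numbers in a human B cell and PBMC co-culture after 72 h of chemical exposure. Values were referenced to DMSO.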

Read-out in test [4]: Interleukin 6 (IL6), IL6 (gene 3569)
Briefly: BSK_BT_xIL6: BioMAP Diversity Plus: BT Assay for Interleukin 6 (IL6) Biomarker Activity (AID 2284228). Conditions: primary human B cells with PBMC. The method in brief: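 Readout: secreted IL-6 via Luminex xMAP multiplex, 24 h post-dosing. System: primary human B cells co-cultured with PBMC. Signal change scored relative to DMSO vehicle, positive fitting direction.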

Read-out in test [5]: Interleukin 17A (IL17A), IL17A (gene 3605)
Nature of the test: BSK_BT_xIL17A: BioMAP Diversity Plus: BT Assay for Interleukin 17A (IL17A) Biomarker Activity (AID 2284229). Conditions: primary human B cells with PBMC. The method in brief: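 Luminex xMAP readout of secreted IL-17A; human B cell + PBMC co-culture; 24 h post-dose; positive-direction fit vs DMSO negative control.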

Read-out in test [6]: Tumor necrosis factor (Homo sapiens) (UniProt P01375)
Briefly: BSK_BT_xTNFa: BioMAP Diversity Plus: BT Assay for Tumor necrosis factor alpha (TNF-alpha) Biomarker Activity (AID 2284230). The note with it: primary human B cells with PBMC. The method in brief:
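Human primary co-culture of B cells and peripheral blood mononuclear cells; TNF-alpha in supernatant, 24 h post-dose, Luminex multiplex; DMSO = baseline.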

Read-out in test [7]: Vascular cell adhesion molecule 1 (VCAM1), VCAM1 (gene 7412)
Nature of the test: BSK_MyoF_VCAM1: BioMAP Diversity Plus: MyoF Assay for Vascular cell adhesion molecule 1 (VCAM1) Biomarker Activity (AID 2284231). The note with it: primary human lung fibroblasts. The procedure, abridged:
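MyoF system, lung fibroblasts; 24 h post-dose; VCAM-1 by ELISA; gain-of-signal fit vs DMSO baseline.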

“And” between values parts separate entries of the source, which are not always exact repeats. Identical values can stand only once. The source made the active and inactive calls. Rule for the calls: active = hit-call score of the fitted dose curve at least 0.9, where 1 is the maximum; inactive = score below 0.9.

Tumor necrosis factor (Homo sapiens), sequence (P01375 whole entry, looked up): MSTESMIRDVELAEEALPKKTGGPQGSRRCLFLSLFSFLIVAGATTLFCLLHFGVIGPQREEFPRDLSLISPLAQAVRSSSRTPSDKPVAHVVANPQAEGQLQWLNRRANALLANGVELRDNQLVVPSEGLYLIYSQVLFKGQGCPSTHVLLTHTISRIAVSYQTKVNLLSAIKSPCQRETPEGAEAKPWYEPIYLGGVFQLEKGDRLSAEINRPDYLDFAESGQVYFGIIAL

`CCCCCCCCCCCCCCCCCC[N+](C)(C)Cc1ccccc1`: the AC50 in test [1] was 4.83 µM (active); in test [2] it was 0.66 µM (active); in test [3], 1.88 µM (active); in test [4], 6.37 µM (active); in test [5], 0.792 µM (active); in test [6] it was 3.16 µM (active). Besides, the AC50 in test [7] was 2.72 µM (active).

As for `CCCCCc1ccc(O)cc1`, the outcome in test [1], in test [3], in test [4], in test [5] and in test [6] was inactive. Moreover, the results for the AC50 in test [2] and in test [7] were 20 µM (active) and 26.9 µM (active), respectively.

Take `O=C1OC2(c3ccccc31)c1cc(I)c(O)c(I)c1Oc1c2cc(I)c(O)c1I`: the result in test [1], in test [2], in test [3], in test [4], in test [5] and in test [6] was inactive. Also, in test [7], the AC50 is 9.09 µM (active).

On to `O=C(O)C(F)(F)OC(F)(F)C(F)(F)OC(F)(F)C(F)(F)OC(F)(F)C(F)(F)C(F)(F)C(F)(F)F`, for which the result in test [1] and in test [3] was inactive. Moreover, the half-maximal activity concentration (AC50) was 42.5 µM (active) and 34.9 µM (active) in test [2]; 43.1 µM (active) and 52.8 µM (active) in test [4]; 41.8 µM (active) and 51.3 µM (active) in test [5]; 48.6 µM (active) and 53.5 µM (active) in test [6]; 12.5 µM (active) and 12.3 µM (active) in test [7].

As for `COc1cc(OC)nc(NC(=O)NS(=O)(=O)Nc2ccccc2C(=O)N(C)C)n1`, the outcome in test [1], in test [2], in test [3], in test [4], in test [5] and in test [6] was inactive. For the same compound, the result in test [7] was inactive.

As for `CC(C)(C)c1ccc(O)c(O)c1`, the AC50 in test [1] was 25.2 µM (active); in test [2], 31.4 µM (active); in test [3], 29.1 µM (active); in test [4], 25.3 µM (active); in test [5] it was 16.5 µM (active); in test [6], 31.5 µM (active). Moreover, the AC50 in test [7] is 31.5 µM (active).

On to `C=CC(=O)OCCC(F)(F)C(F)(F)C(F)(F)C(F)(F)C(F)(F)C(F)(F)C(F)(F)C(F)(F)F`, for which the outcome in test [1], in test [2], in test [3], in test [4], in test [5] and in test [6] was inactive. In test [7], the outcome was inactive.

Take `CC1=NN(c2ccccc2)C(=O)C1`: the result in test [1], in test [2], in test [3], in test [5], in test [6] and in test [7] was inactive. In addition, the AC50 in test [4] is 3.91 µM (active).

Turning to `Cc1ccc(N=Nc2c(O)ccc3ccccc23)c(C)c1`, the result in test [1], in test [3], in test [4], in test [5], in test [6] and in test [7] was inactive. Also, in test [2], the AC50 is 10 µM (active).

With `COc1cccc(O)c1`, the result in test [1], in test [2], in test [3], in test [4], in test [5] and in test [6] was inactive. Also, the result in test [7] was inactive.

For `Clc1ccc(Nc2nnc(Cc3ccncc3)c3ccccc23)cc1`, the outcome in test [1], in test [3], in test [5], in test [6] and in test [7] was inactive. Besides, the results for the concentration at half-maximal activity (AC50) in test [2] and in test [4] were 6.52 µM (active) and 8.4 µM (active), respectively.

In the case of `O=S(=O)(O)C(F)(F)C(F)(F)C(F)(F)C(F)(F)C(F)(F)C(F)(F)C(F)(F)C(F)(F)C(F)(F)C(F)(F)F`, the result in test [1], in test [2], in test [3], in test [4], in test [5] and in test [6] was inactive. In addition, the outcome in test [7] was inactive.

On to `O=C(NCc1ncc(C(F)(F)F)cc1Cl)c1c(Cl)cccc1Cl`, for which the result in test [1] and in test [7] was inactive. Further, the half-maximal activity concentration (AC50) was 9.52 µM (active) in test [2]; 20 µM (active) in test [3]; 20 µM (active) in test [4]; 15.5 µM (active) in test [5]; 20 µM (active) in test [6].

As for `CN(CCO)S(=O)(=O)C(F)(F)C(F)(F)C(F)(F)C(F)(F)C(F)(F)C(F)(F)C(F)(F)C(F)(F)F`, the outcome in test [1], in test [2], in test [3], in test [4], in test [5] and in test [6] was inactive. In addition, the result in test [7] was inactive.

As for `CCOC(=O)CN[C@@H](C(=O)N1CC[C@H]1C(=O)NCc1ccc(/C(N)=N/O)cc1)C1CCCCC1`, the result in test [1], in test [2], in test [3], in test [4], in test [5] and in test [6] was inactive. For the same compound, the result in test [7] was inactive.

As for `C=CC(=C)CC/C=C(\C)CCC=C(C)C`, the outcome in test [1], in test [2], in test [3], in test [4], in test [5] and in test [6] was inactive. In addition, the outcome in test [7] was inactive.

`Oc1cc2ccccc2cc1O`: the outcome in test [1], in test [2], in test [3], in test [4], in test [5] and in test [6] was inactive. For the same compound, in test [7], the result was inactive.

For the compound `NC(=NCCCCCCN=C(N)/N=C(\N)Nc1ccc(Cl)cc1)/N=C(\N)Nc1ccc(Cl)cc1`, the AC50 in test [1] is 13.7 µM (active); in test [2] it was 2.87 µM (active); in test [3], 9.19 µM (active); in test [4], 8.83 µM (active); in test [5] it was 4.09 µM (active); in test [6], 8.79 µM (active). For the same compound, the half-maximal activity concentration (AC50) in test [7] was 4.99 µM (active).

Turning to `O=C1c2ccc(O)c(O)c2C(=O)c2c(O)ccc(O)c21`, the result in test [1], in test [2], in test [3], in test [4], in test [5] and in test [6] was inactive. In test [7], the result was inactive.

For the compound `OCCN1CN(CCO)CN(CCO)C1`, the AC50 in test [1] was 30.2 µM (active); in test [2], 29.2 µM (active); in test [3], 38.2 µM (active); in test [4], 33.6 µM (active); in test [6], 34.1 µM (active). Also, the outcome in test [5] and in test [7] was inactive.

With `O=C(NO)c1ccccc1`, the outcome in test [1], in test [2], in test [3] and in test [7] was inactive. The half-maximal activity concentration (AC50) in test [4] is 4.24 µM (active); in test [5] it was 8.55 µM (active); in test [6] it was 19.2 µM (active).

Take `COCN(COC)c1nc(N(COC)COC)nc(N(COC)COC)n1`: the result in test [1], in test [2], in test [3], in test [4], in test [5] and in test [6] was inactive. Besides, the result in test [7] was inactive.

As to `Cc1cccc2c1ccc1ccccc12`, the result in test [1], in test [3], in test [5], in test [6] and in test [7] was inactive. For the same compound, the half-maximal activity concentration (AC50) is 26.6 µM (active) in test [2] and 0.157 µM (active) in test [4].

Consider `COC1=CC(=O)C[C@@H](C)[C@]12Oc1c(Cl)c(OC)cc(OC)c1C2=O`, for which the result in test [1], in test [4], in test [5] and in test [7] was inactive. Further, the values for the AC50 in test [2], in test [3] and in test [6] were 30.9 µM (active), 37.3 µM (active) and 20 µM (active), respectively.
